# From PubChem BioAssay
# BAZ2B block – blocks human BAZ2B; Q9UIF8; AlphaScreen BAZ2B-H3K14Ac peptide displacement; Potency, µM (doses to about 114 µM), without a hit: at the top dose activity change, negative = inhibition, hits mostly inhibitors; hit rate 4.4% among 360,000; AID 504333; also: potency is read from the fitted curve at half-maximal effect; % is scaled to controls: 0 for no effect and ±100 for the full control effect; nearly all actives have a fitted effect of over 60% in size
#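 Inhibition is scored as reduced AlphaScreen emission. The BAZ2B/b-H3(5-23)K14Ac complex (50 nM each) in PBS pH 7.4, 0.01% Tween-20 meets compound (up to 110 uM) for 30 min at RT before bead addition.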
# PLK1 PBD block – inhibitors of human PLK1 polo-box domain binding | AID 720504 | Plk1 PBD binding of FITC phosphopeptide, fluorescence polarization | hit rate 2.8% among 360,000 | Potency, µM, without a hit: max response, negative = inhibition, actives largely listed as inhibitors; also: potency is read from the fitted curve at half-maximal effect; series mostly up to about 57 µM; % is scaled to controls: 0 for no effect and ±100 for the full control effect; nearly all actives have a fitted effect of over 65% in size
# JMJD2A Tudor – blocks the human JMJD2A Tudor domain; AlphaScreen JMJD2A-Tudor / H3K4me3 peptide binding; Potency, µM (titrated, usually from 114 µM), without a hit: at the top dose activity change, negative = inhibition, actives largely listed as inhibitors; hit rate 4.4% among 390,000; AID 504339; also: potency is read from the fitted curve at half-maximal effect; % is scaled to controls: 0 for no effect and ±100 for the full control effect; nearly all actives have a fitted effect of over 50% in size
# G9a block – blocks human histone lysine methyltransferase G9a; Q96KQ7; G9a H3K9 monomethylation, AlphaScreen, 2 h; Potency, µM (doses to about 102 µM), without a hit: top-dose activity, negative = inhibition, actives largely listed as inhibitors; hit rate 8.8% among 350,000; AID 504332; also: potency is read from the fitted curve at half-maximal effect; % is scaled to controls: 0 for no effect and ±100 for the full control effect; nearly all actives have a fitted effect of over 75% in size
# Target sequence (Q96KQ7 913-1193 limits assumed): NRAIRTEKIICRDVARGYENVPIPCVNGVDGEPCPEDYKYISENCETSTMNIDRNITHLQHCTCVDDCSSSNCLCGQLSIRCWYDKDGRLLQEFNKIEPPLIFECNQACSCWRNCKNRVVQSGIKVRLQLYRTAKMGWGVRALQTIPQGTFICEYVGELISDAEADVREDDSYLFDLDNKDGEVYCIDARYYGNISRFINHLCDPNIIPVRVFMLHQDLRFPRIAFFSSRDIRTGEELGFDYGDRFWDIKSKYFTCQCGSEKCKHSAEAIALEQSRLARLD
#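 Quantitative HTS format: methyltransferase activity on a biotin-tagged H3K9 peptide is measured by AlphaScreen, using a rabbit anti-monomethyl-H3K9 antibody with streptavidin donor and anti-IgG acceptor beads. Final levels are 20 nM enzyme, 500 nM peptide, 20 uM SAM; 2 h RT.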
# PI5P4Ka inh – blocks human PI5P4K alpha kinase activity. P48426. PI5P4Kalpha enzyme, ADP-Glo luminescence, 60 min; hits give low values. max response, %. hit rate 1.2% among 330,000; active = max response of -50% or lower; inconclusive = between -30% and -50%; inactive = -30% or higher; also: value at the top dose of about 77 µM; % is scaled to controls: 0 for no effect and ±100 for the full control effect
# Target sequence (P48426 whole entry, looked up): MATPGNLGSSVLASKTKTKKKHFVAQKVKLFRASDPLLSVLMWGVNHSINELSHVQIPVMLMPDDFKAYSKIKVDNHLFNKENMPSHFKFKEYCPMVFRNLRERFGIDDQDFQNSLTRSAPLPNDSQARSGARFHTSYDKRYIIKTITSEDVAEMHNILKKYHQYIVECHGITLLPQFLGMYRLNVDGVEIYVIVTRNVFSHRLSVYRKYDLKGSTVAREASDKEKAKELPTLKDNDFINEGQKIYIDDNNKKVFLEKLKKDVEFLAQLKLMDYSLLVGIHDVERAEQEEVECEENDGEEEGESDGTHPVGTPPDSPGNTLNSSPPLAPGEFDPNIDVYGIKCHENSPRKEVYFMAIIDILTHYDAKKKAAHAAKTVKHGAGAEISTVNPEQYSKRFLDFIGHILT
#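 Reactions run in 0.038 M HEPES pH 7.4, 0.28 mM EGTA, 0.1% CHAPS and 5% DMSO, with PI5P4Kalpha, substrate, compound and 5 microM ATP final, one hour at room temperature. Readout is ADP-Glo luminescence.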
# HP1b binding inh – HP1-beta chromodomain-methylated histone interaction inhibition; Potency, µM (titrated, usually from 114 µM), inactives show top-dose activity change, negative = inhibition, most hits filed as inhibitors; hit rate 0.56% among 390,000; AlphaScreen HP1-beta / biotin-H3K9me3 peptide binding; P83916; also: potency is read from the fitted curve at half-maximal effect; nearly all actives have a fitted effect of over 70% in size
#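 Compound inhibition of the preformed complex between 50 nM HP1-beta and 50 nM biotinylated H3K9me3 peptide was read by AlphaScreen. Buffer was PBS pH 7.4 with 0.01% Tween-20. Incubations ran 30 min at room temperature, with 10 ug/mL donor/acceptor beads.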
# * = called active by the depositor; ? = inconclusive; / = not tested or not shown; [ ] = another dose, or the depositor's remark. This is a sample that favours compounds with a hit; in the whole collection about 12% have one here. Unless noted, calls follow the shape of the dose curve; as a rule, active = well fitted curve in the direction sought with a large enough effect; inconclusive = small, poorly fitted or top-dose-only effect, or another doubt; inactive = no such curve, though single readings can be large; an effect the other way counts as inactive or inconclusive.
SMILES,BAZ2B block,PLK1 PBD block,JMJD2A Tudor,G9a block,PI5P4Ka inh,HP1b binding inh
COc1cccc(-n2c(=O)c3c(C)c(C)sc3n(CC(=O)NCCc3ccc(OC)c(OC)c3)c2=O)c1,-6%,/,-9%,-22%[59 µM],/,21%
CN(C)Cc1ccccc1Sc1cccc2ccccc12,?,4%,-32%,?,-2,-10%
COc1ccc(NC(=O)C(NC(=O)C2CCC(C)CC2)C(C)C)cc1 (stereo not drawn),-13%,/,-34%,-12%[59 µM],/,-4%
CCN(CC)c1ccc(CN2CCC(C(=O)NCc3ccc(C)cc3)CC2)cc1,-13%,-2%,20µM*,/,1,?
O=C(c1ccco1)N1CCN(Cc2nnnn2CC2CCCO2)CC1 (stereo not drawn),-30%,12µM*,28µM*,?,-19,40%
O=[N+]([O-])c1cc([N+](=O)[O-])c(Oc2cccc3c2CCCC3)cc1NN1CCCCC1,/,-14%,-34%,/,3,0%
O=C1NN(c2ccccc2)C(=O)/C1=C\c1coc2ccc(O)cc2c1=O,-37%,?,-27%,14%[12.7 µM],-68*,-9%
CCOc1ccc(CCNC(=O)c2ccc3[nH]c(C)c(C)c3c2)cc1,?,/,?,-4%[59 µM],/,-21%
Oc1ccc(/C(Cc2ccc3ccccc3n2)=N\Nc2ccccc2)c(O)c1,?,-25%,50µM*,7.9µM*,-19,71µM*
CCOC(=O)c1cc2sccc2n1CC(=O)Nc1ccc(OC)cc1OC,-7%,-6%,-22%,13µM*,/,16%
CCN(CC)C(=O)C1CCCN(Cc2ccccc2C(F)(F)F)C1 (stereo not drawn),79µM*,3%,4.5µM*,?,1,?
CC(O)c1ccc2c(c1)OCCOCCN(C)CCOCCO2 (stereo not drawn),/,-3%,-7%,2%[59 µM],-3,28%
Cc1ccc2sc(N(CCCN(C)C)C(=O)c3ccc(S(=O)(=O)N4CCc5ccccc5C4)cc3)nc2c1C,-13%,-9%,-10%,?,8,23%
COc1cc(C2/C(=C(\O)c3ccc4c(c3)CC(C)O4)C(=O)C(=O)N2CCN2CCOCC2)cc(OC)c1OC (stereo not drawn),-23%,-16%,?,71µM*,2,12%
COc1ccc(N2C(=O)CC(N3CCN(c4ccc(S(C)(=O)=O)cc4)CC3)C2=O)cc1 (stereo not drawn),1%,-12%,-18%,32µM*,/,12%
COc1ccc(N2CCN(C(=S)Nc3cc(C)ccc3C)CC2)cc1,-1%,2%,-3%,-1%,/,7%
COC(=O)C(=O)/C=C(\O)c1c(C)cc(C)cc1C,79µM*,-6%,?,18µM*,11,8%
COc1ccc(CCN2CN(S(=O)(=O)c3ccccc3)c3nc4ccccc4nc32)cc1OC,-37%,2%,-2%,32µM*,15,15%
N#Cc1ccc(CSc2ccc(S(=O)(=O)N3CCCC3)cn2)cc1,5%,-7%,10%,3%[59 µM],7,57%
Cc1n[nH]c(C)c1Sc1ccccc1N=Cc1cc([N+](=O)[O-])ccc1O,4%,/,/,10µM*,/,/
COC(=O)CN1C(C(=O)c2ccccc2)=C(OC(=O)c2ccc(C)cc2)c2ccccc2S1(=O)=O,-27%,/,-23%,-21%[59 µM],/,-5%
Cc1ccc(-c2nc3ccccc3n2C(C)C(=O)NC(C)(C)C)cc1 (stereo not drawn),/,-13%,/,/,-1,/
Cc1cc(=O)[nH]c(=S)n1-c1ccccc1,8%,1%,?,?,/,38%
CC(C)(C)S(=O)(=O)/C(C#N)=N/Nc1ccc(C#N)cc1,71µM*,-12%,-23%,-34%,1,22%
CC1CCCC(C)N1/N=C/c1ccccc1F (stereo not drawn),50µM*,-3%,3.2µM*,3.2µM*,-3,?
SMILES,BAZ2B block,PLK1 PBD block,JMJD2A Tudor,G9a block,PI5P4Ka inh,HP1b binding inh
O=C(CN1CCCCC1)Nc1ccc(NC(=O)c2ccccc2Cl)cc1Cl,-5%,-6%,-19%,10µM*,-4,7%
COc1ccccc1N1CCN(CCCC(=O)c2ccc(F)cc2)CC1,1%,-5%,-17%,0%,0,24%
COc1ccc(S(=O)(=O)N2N=C(c3cccc(NS(C)(=O)=O)c3)CC2c2ccco2)cc1 (stereo not drawn),-30%,-6%,3%,45µM*,-16,66%
COC(=O)c1cccc(-n2c(=O)n(Cc3ccccc3)c(=O)c3[nH]cnc32)c1C,-5%,-29%,-14%,18µM*,7,5%
C[C@@H]1CN([C@@H](C)CO)C(=O)CCCn2nncc2CO[C@H]1CN(C)Cc1cccnc1,/,-9%,/,/,0,/
O=C(CC1C(=O)NCCN1Cc1ccccc1C(F)(F)F)NCCN1CCOCC1 (stereo not drawn),-36%,-9%,-10%,45µM*,-7,25%
O=C1CN(C(=O)c2ccc(Br)o2)C(c2ccc(F)cc2)c2cc(Cl)ccc2N1 (stereo not drawn),?,-10%,-23%,?,-15,-13%
Cc1ccc(S(=O)(=O)N2CCN(C(=O)COC(=O)CCOc3ccccc3C)CC2)c(C)c1,-9%,-7%,-15%,11µM*,0,-1%
Cc1cccc(C)c1NC(=S)N/N=C1\CC2CC=CC12 (stereo not drawn),-27%,15µM*,-34%,13µM*,-2,?
CC1(C)CC(Cc2ccc(C(=O)c3ccccc3)cc2)N(C(=O)OC(C)(C)C)N1 (stereo not drawn),/,-12%,/,/,-4,/
CCN1C(=O)N[C@@H](c2ccccc2)[C@H](C(=O)OC)[C@H]1C,/,-15%,-10%,/,3,26%
COc1ccccc1C=C1CCc2ccccc2C1=O,/,0%,/,/,-11,/
COc1cc(NC(=O)c2cccc(Cl)c2)c(OC)cc1NC(=O)CN1CCCCC1,-1%,30µM*,?,/,0,?
Cc1c(C(=O)NN)[nH]c2ccc([N+](=O)[O-])cc12,35µM*,6%,-12%,5%,-3,28%
O=C(CSc1ncccn1)NCc1ccccc1,1%,-2%,-8%,-2%[59 µM],1,20%
CCN(CC)S(=O)(=O)c1ccc(C(=O)NCCSc2c(-c3ccc(F)cc3)[nH]c3ccccc23)cc1,-8%,/,-21%,-27%[59 µM],/,4%
CC(=O)OC(C[N+]1(C)CCCCCC1)c1ccccc1 (stereo not drawn),2%,-3%,-6%,-12%,4,23%
COc1ccccc1CNCCSc1nnnn1C,-4%,/,-10%,2%[59 µM],/,24%
COCCCNC(=S)N/N=C/c1ccc(O)cc1O,6.3µM*,-8%,50µM*,4%,0,16%
CCN(CC(=O)NCc1cccs1)C(=O)c1ccc(S(=O)(=O)Nc2ccccc2F)cc1,10%,5%,-14%,-3%,-1,32%
